Reference: PubChem BioAssay AID977607 (Broad Institute, 2014)
About 460 (31%) of roughly 1,500 compounds were called active. About 1% were inconclusive and are not listed.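 Rule for the calls: active = curve reaches 40% activation over neutral controls at an AC40 no higher than the top valid tested concentration; inconclusive = no clear call, values can overlap the other calls; inactive = signal moving opposite to the expected increase, and the rest.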 A selection follows. Results with a measured potency or affinity are listed apart.

Test: activators of glucose-dependent insulin secretion, dose response, cell-based, INS-1E, Gaussia luciferase, luminescence, cherry-pick, set 2 (AID 977607);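 note: 0% = median of the plate neutral control wells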
Details: INS-1E GLuc insulin secretion reporter, 2-3 h, hits give high values; at 35 µM, 100% = signal doubled over neutral wells unless noted

Max activation, inactive:
COC(=O)c1ccc(C)c(-n2c(=O)n(Cc3ccccc3)c(=O)c3[nH]cnc32)c1 -20.8% [at 0.005 µM, 100% = signal doubled over neutral wells]
CC1CN(Cc2ccccc2)C(=S)NC1=O (stereo unspecified) -25.1% [at 3.8 µM, 100% = signal doubled over neutral wells]
Cc1c(C=O)c2ccccn2c1C(=O)c1ccc(F)cc1 -14.1% [at 0.0016 µM, 100% = signal doubled over neutral wells]
Cc1ccc(C(=O)c2sc3nc4c(cc3c2N)CCC4)cc1 -20.2% [at 3.8 µM, 100% = signal doubled over neutral wells]
O=C(N/N=C/c1ccncc1)c1cc(-c2ccc(Br)s2)[nH]n1 46.1%
Fc1cccc(-c2nnn3c2nc(Cl)c2ccccc23)c1 -32% [at 11 µM, 100% = signal doubled over neutral wells]
CCc1cc2c(COC(=O)c3cccc(NS(C)(=O)=O)c3)cc(=O)oc2cc1O -16.1%
O=C1CCc2cc(S(=O)(=O)N3CCN(c4ccc(F)cc4)CC3)cc3c2N1CC3 -14.5% [at 0.0016 µM, 100% = signal doubled over neutral wells]
CC(C)(C(=O)N1CCC1(C)C(=O)NS(=O)(=O)c1cccc(Cl)c1)c1ccccc1 (stereo unspecified) -17.3% [at 0.135 µM, 100% = signal doubled over neutral wells]
CCOc1ccccc1CNS(=O)(=O)c1cnc[nH]1 -8.34% [at 0.005 µM, 100% = signal doubled over neutral wells]
CN1CCN(CC(O)COC(c2ccc(Cl)cc2)c2ccc(Cl)cc2)CC1 (stereo unspecified) -16.1% [at 11 µM, 100% = signal doubled over neutral wells]
COc1ccccc1CSc1nc2c(c(=O)n(C)c(=O)n2C)n1C -16.4%
CC(=O)C(C)n1c(CN(C)Cc2ccccc2)nc2c1c(=O)n(C)c(=O)n2C (stereo unspecified) 13.8% [at 11 µM, 100% = signal doubled over neutral wells]
CCOC(=O)c1nn(-c2ccccc2)c2nc(Nc3ccccc3)cc(=O)n12 -18.7% [at 0.0016 µM, 100% = signal doubled over neutral wells]
O=S(=O)(c1ccc(=S)[nH]c1)N1CCCCCC1 19.7%
Cc1ccc(C(=O)c2sc(Nc3ccccc3)c(C#N)c2N)cc1 -18.3% [at 0.005 µM, 100% = signal doubled over neutral wells]
Cc1ccc(C)c(OCC(=O)NCC(C)(C)N2CCOCC2)c1 -15.8% [at 0.015 µM, 100% = signal doubled over neutral wells]
Cc1ccc(C)c(OCC(=O)Nc2cc(NC(=O)COc3cc(C)ccc3C)cc(C(=O)O)c2)c1 -27.7%
CC(C)Cn1c(Cc2ccccc2)n[nH]c1=S -12.9% [at 3.8 µM, 100% = signal doubled over neutral wells]
Cc1ccc2nc(N/N=C/c3ccccc3C#N)nc(-c3ccccc3)c2c1 -36.1%
COCc1[nH]nc2c1C(c1ccc(C)cc1)NC2=O (stereo unspecified) 25.3%
CCOc1ccc(C(=O)OCC(=O)Nc2cc(C)on2)cc1OCC 24%
COc1ccc(S(=O)(=O)N2CCOCC2)cc1NC(=O)COc1ccccc1 -23.5%
CCOc1ccc(-c2noc(CCC(=O)NC)n2)cc1OCC -18.4% [at 0.005 µM, 100% = signal doubled over neutral wells]
O=C(Cn1cnc2sc(-c3ccccc3)cc2c1=O)NCCc1ccccc1 -13.9% [at 11 µM, 100% = signal doubled over neutral wells]
COc1ccc(C(C)=O)cc1Cn1cnc2c(cnn2C)c1=O -12.8% [at 0.015 µM, 100% = signal doubled over neutral wells]
Cc1sc2ncn(CC(=O)NCc3ccccc3)c(=O)c2c1C -22.8% [at 0.015 µM, 100% = signal doubled over neutral wells]
CCC(=O)Nc1cc2nn(-c3ccc(OC)cc3)nc2cc1C -15.9% [at 3.8 µM, 100% = signal doubled over neutral wells]
Cc1cc(-c2ccc(S(=O)(=O)N3CCN(C)CC3)s2)on1 -22.5%
OC(c1ccc(Cl)cc1)C(CN1CCOCC1)c1ccccc1 (stereo unspecified) -24.5%
COC(=O)c1ccc(CNC(=O)CCc2c[nH]c3ccccc23)cc1 -13.7% [at 0.015 µM, 100% = signal doubled over neutral wells]
C/C(=N/Oc1nc(C)cc(C)n1)c1ccc(F)cc1 -10.7% [at 3.8 µM, 100% = signal doubled over neutral wells]
COc1ccc(-n2c(O)cnc2Nc2nc(C)cc(C)n2)cc1OC -16.8% [at 0.135 µM, 100% = signal doubled over neutral wells]
CNc1cc(-c2ccc(OC)c(OC)c2)ncn1 -15.3% [at 0.046 µM, 100% = signal doubled over neutral wells]
CNc1ccc(-c2ccccc2OC)cn1 -9.32% [at 1.2 µM, 100% = signal doubled over neutral wells]
O=C(NC1CCCC1)c1ccc(Cl)c(S(=O)(=O)N2CCOCC2)c1 23.2% [at 0.42 µM, 100% = signal doubled over neutral wells]
Cc1ccccc1CSCc1ccc(C(=O)NCCCN2CCOCC2)o1 -12.1% [at 0.046 µM, 100% = signal doubled over neutral wells]
CCOc1ccc2oc(=O)cc(CN3CCOCC3)c2c1 12.7%
CC(C)CC(=O)Nc1c2c(nn1-c1ccc(F)cc1)CS(=O)(=O)C2 -20.4% [at 1.2 µM, 100% = signal doubled over neutral wells]
Cc1ccccc1-n1nc2c(c1NC(=O)c1cc3ccccc3oc1=O)CS(=O)(=O)C2 24.5% [at 3.8 µM, 100% = signal doubled over neutral wells]
Cc1cc(Cl)ccc1-c1nc(NCc2ccccc2)nc2ccsc12 -22.5% [at 11 µM, 100% = signal doubled over neutral wells]
c1ccc(CNc2nc(Oc3ccncc3)c3sccc3n2)cc1 13.8% [at 11 µM, 100% = signal doubled over neutral wells]
C[C@@H]1CN([C@H](C)CO)C(=O)CCCn2cc(nn2)CO[C@H]1CN(C)S(=O)(=O)c1cccs1 -22.5% [at 11 µM, 100% = signal doubled over neutral wells]
C[C@@H]1CC2=C(C(=O)OC(C)(C)O2)[C@H](c2ccc(F)cc2)O1 -20.8% [at 0.015 µM, 100% = signal doubled over neutral wells]
NC(=O)c1ccsc1NC(=O)COC(=O)CNC(=O)c1ccc(Cl)cc1 -11.2% [at 0.005 µM, 100% = signal doubled over neutral wells]
CC1(C(=O)NCc2ccccc2)CN(S(C)(=O)=O)CC(=O)N1C1CC1 (stereo unspecified) -10.6% [at 11 µM, 100% = signal doubled over neutral wells]
CCN(CCC(=O)O)c1ccccc1 -16.1% [at 0.135 µM, 100% = signal doubled over neutral wells]
O=C(Cn1cc(C(F)(F)F)ccc1=O)NCC1CCCO1 (stereo unspecified) -21% [at 0.015 µM, 100% = signal doubled over neutral wells]
CC1=NS(=O)(=O)NC(C)(C)C1 51.2% [at 0.42 µM, 100% = signal doubled over neutral wells]
COc1ccc(CCNC(=O)COC(=O)c2cncc(Br)c2)cc1OC -19.1%
CCc1ccc(OCC(=O)NC(=S)Nc2ccc(C)cc2C)c(Br)c1 -19.5% [at 0.046 µM, 100% = signal doubled over neutral wells]
COCCN(CCOC)Cc1cc(=O)oc2cc(OC)c(Cl)cc12 13.5% [at 11 µM, 100% = signal doubled over neutral wells]
O=C(COC(=O)C1CCC1)NC(=O)c1ccccc1 -14.8% [at 11 µM, 100% = signal doubled over neutral wells]
Cc1ccc(OCC(=O)NC(C)c2ccccc2)cc1 (stereo unspecified) 22.7% [at 0.005 µM, 100% = signal doubled over neutral wells]
CN(C)C(=O)COC(=O)c1cccnc1Nc1ccccc1F -17.2% [at 3.8 µM, 100% = signal doubled over neutral wells]
CN(C)N1C(N)=C(C#N)C(c2ccc(F)cc2)C2=C1CCCC2=O (stereo unspecified) 30.5% [at 11 µM, 100% = signal doubled over neutral wells]
